Test results from PubChem BioAssay (Tox21).
Results filed as inconclusive are left out. Calls of active or inactive are those of the source. Unless noted, calls follow the shape of the dose curve; as a rule, active = well fitted curve in the direction sought with a large enough effect in the repeat runs; inconclusive = weak or mixed curves; inactive = no such curve, though single readings can be large; an effect the other way counts as inactive or inconclusive.

What was measured:
[1] = qHTS RealTime-Glo MT Cell Viability Assay in HEK293 cells - 0 hour (AID 1224880); also: top concentration of the series differs between compounds; nearly all actives have a fitted effect of over 45% in size
Outline: (§1)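 Kinetic, non-lysing viability readout. Seed HEK293 (600/well) with reagent, incubate 5 h at 37 C/5% CO2, pin 23 nL compound in DMSO, incubate at 37 C, read luminescence at 0, 8, 16, 24, 32, 40 h.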

[2] = A CellTox Green Cytotoxicity Assay to monitor cytotoxicity in HEK293 cells - 32 hour (AID 1224881); also: nearly all actives have a fitted effect of over 40% in size
Outline: (§2)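 Real-time, in one plate: 600 HEK293 cells/well with dead-cell DNA dye, pinned compound after 5 h, 37 C incubation over 40 h; viable cells give no appreciable fluorescence.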

[3] = A CellTox Green Cytotoxicity Assay to monitor cytotoxicity in HepG2 cells - 0 hour (AID 1224882); also: nearly all actives have a fitted effect of over 35% in size
Outline: (§3)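 Cytotoxicity was tracked as dead-cell DNA fluorescence in HepG2 cells treated with test compounds at 37 C; each time-point value comes from one kinetic series spanning 0, 8, 16, 24, 32 and 40 h.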

[4] = A CellTox Green Cytotoxicity Assay to monitor cytotoxicity in HepG2 cells - 32 hour (AID 1224883); also: nearly all actives have a fitted effect of over 50% in size
Outline: as §3

[5] = A CellTox Green Cytotoxicity Assay to monitor cytotoxicity in HEK293 cells - 8 hour (AID 1224884); also: nearly all actives have a fitted effect of over 35% in size
Outline: as §2

[6] = qHTS RealTime-Glo MT Cell Viability Assay in HepG2 cells - 16 hour (AID 1224885); also: nearly all actives have a fitted effect of over 50% in size
Outline: (§4)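 Viability was tracked continuously by NanoLuc luminescence from prosubstrate reduced by living HepG2 cells, at successive time points over 40 h of compound exposure. Cells with reagent were preincubated 5 h at 37 °C before compound addition.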

[7] = qHTS RealTime-Glo MT Cell Viability Assay in HEK293 cells - 24 hour (AID 1224886); also: top concentration of the series differs between compounds; nearly all actives have a fitted effect of over 50% in size
Outline: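 Viability tracked continuously by luminescence as live cells reduce a prosubstrate for NanoLuc; HEK293 cells preincubated 5 h, compound-treated at 37 C, and read at 0, 8, 16, 24, 32 and 40 h.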

[8] = qHTS RealTime-Glo MT Cell Viability Assay in HEK293 cells - 8 hour (AID 1224887); also: top concentration of the series differs between compounds; nearly all actives have a fitted effect of over 50% in size
Outline: as §1

[9] = A CellTox Green Cytotoxicity Assay to monitor cytotoxicity in HEK293 cells - 16 hour (AID 1224888); also: nearly all actives have a fitted effect of over 35% in size
Outline: as §2

[10] = qHTS RealTime-Glo MT Cell Viability Assay in HepG2 cells - 0 hour (AID 1224889); also: nearly all actives have a fitted effect of over 50% in size
Outline: as §4

[11] = A CellTox Green Cytotoxicity Assay to monitor cytotoxicity in HepG2 cells - 8 hour (AID 1224890); also: nearly all actives have a fitted effect of over 45% in size
Outline: as §3

[12] = qHTS assay to identify small molecule antagonists of the estrogen receptor alpha (ER-alpha) signaling pathway using the BG1 cell line in the presence of 0.1 nM 17-beta-estradiol - cell viability counter screen (AID 1259241); also: nearly all actives have a fitted effect of over 40% in size
Outline: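 CellTiter-Fluor read (30 min, 37C) on ER-alpha/ERE-luc VM7Luc4E2 cells; 22 hr compound treatment; agonist 0.1 nM E2 final; same-well multiplex.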

[13] = qHTS assay to identify small molecule antagonists of the androgen receptor (AR) signaling pathway using the MDA cell line in the presence of 0.5 nM R1881 - cell viability counter screen (AID 1259242); also: nearly all actives have a fitted effect of over 45% in size
Outline: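 Cells seeded at 3,000/well and allowed 5 hr at 37C, 0% CO2 before compound transfer and R1881 (0.5 nM final) addition; 16 hr later, live-cell protease fluorescence indicated cytotoxicity.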

[14] = target: Androgen receptor (Homo sapiens) (UniProt P10275); assay: qHTS assay to identify small molecule antagonists of the androgen receptor (AR) signaling pathway using the MDA cell line in the presence of 0.5 nM R1881 (AID 1259243); also: nearly all actives have a fitted effect of over 50% in size
Sequence of Androgen receptor (Homo sapiens) (P10275 whole entry, looked up): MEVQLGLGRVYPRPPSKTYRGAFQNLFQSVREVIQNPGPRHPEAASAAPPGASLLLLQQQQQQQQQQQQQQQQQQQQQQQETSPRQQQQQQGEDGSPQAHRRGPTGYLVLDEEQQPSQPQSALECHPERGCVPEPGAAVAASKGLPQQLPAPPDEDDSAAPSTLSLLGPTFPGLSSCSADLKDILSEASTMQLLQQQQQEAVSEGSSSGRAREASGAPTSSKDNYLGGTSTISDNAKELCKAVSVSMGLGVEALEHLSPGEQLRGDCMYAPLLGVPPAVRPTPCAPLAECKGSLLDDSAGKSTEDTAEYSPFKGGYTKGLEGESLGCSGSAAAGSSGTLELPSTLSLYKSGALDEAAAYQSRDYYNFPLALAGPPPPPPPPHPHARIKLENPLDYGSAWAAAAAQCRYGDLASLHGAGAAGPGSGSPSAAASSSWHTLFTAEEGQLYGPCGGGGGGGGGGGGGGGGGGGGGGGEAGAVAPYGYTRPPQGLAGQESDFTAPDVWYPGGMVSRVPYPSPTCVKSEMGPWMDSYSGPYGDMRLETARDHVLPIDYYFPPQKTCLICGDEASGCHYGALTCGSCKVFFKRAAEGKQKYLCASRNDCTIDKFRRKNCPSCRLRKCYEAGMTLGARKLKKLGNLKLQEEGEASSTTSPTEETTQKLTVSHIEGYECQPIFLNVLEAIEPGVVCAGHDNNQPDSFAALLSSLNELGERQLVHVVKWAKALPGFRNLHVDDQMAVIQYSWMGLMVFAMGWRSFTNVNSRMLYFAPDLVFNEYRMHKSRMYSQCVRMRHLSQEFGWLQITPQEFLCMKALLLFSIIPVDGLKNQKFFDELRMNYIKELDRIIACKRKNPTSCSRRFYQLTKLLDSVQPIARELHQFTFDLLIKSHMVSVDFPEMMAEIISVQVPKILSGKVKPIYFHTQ
Outline: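 Luminescence from an AR/GR-responsive MMTV-luciferase construct in MDA-kb2 breast carcinoma cells, read 30 min after ONE-Glo, following 16 hr co-treatment with compounds and 0.5 nM R1881.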

[15] = target: Estrogen receptor (Homo sapiens) (UniProt P03372); assay: qHTS assay to identify small molecule antagonists of the estrogen receptor alpha (ER-alpha) signaling pathway using the BG1 cell line in the presence of 0.1 nM 17-beta-estradiol (AID 1259244); also: nearly all actives have a fitted effect of over 50% in size
Sequence of Estrogen receptor (Homo sapiens) (P03372 whole entry, looked up): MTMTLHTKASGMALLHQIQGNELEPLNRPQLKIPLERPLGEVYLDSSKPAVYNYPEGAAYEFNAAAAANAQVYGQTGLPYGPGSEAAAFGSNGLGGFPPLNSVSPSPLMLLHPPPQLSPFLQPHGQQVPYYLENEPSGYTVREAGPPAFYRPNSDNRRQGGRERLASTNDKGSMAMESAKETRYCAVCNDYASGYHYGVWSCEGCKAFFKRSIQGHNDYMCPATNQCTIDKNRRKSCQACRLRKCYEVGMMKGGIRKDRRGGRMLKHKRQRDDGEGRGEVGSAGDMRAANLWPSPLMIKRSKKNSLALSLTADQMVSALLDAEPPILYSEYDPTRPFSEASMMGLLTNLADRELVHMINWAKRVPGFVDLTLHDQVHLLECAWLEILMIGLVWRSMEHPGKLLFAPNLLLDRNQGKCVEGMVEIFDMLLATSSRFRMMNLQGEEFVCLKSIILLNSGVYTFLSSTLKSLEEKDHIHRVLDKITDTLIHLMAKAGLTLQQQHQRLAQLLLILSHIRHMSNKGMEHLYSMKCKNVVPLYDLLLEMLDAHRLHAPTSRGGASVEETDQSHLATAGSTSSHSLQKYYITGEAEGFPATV
Outline: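 Luciferase signal from VM7Luc4E2 ERE-reporter cells, co-dosed with test compound and 0.1 nM final 17beta-estradiol for 22 h, read with ONE-Glo.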

[16] = qHTS assay to identify small molecule HDAC inhibitors (AID 1259364);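 also: wild-type HCT-116 cells with endogenous class I/II HDAC activity; top concentration of the series differs between compounds; nearly all actives have a fitted effect of over 45% in size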
Outline: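 HCT-116 wt cells, 1,500/well, overnight attach. Compounds (DMSO) 2 h, 37 °C. HDAC-Glo I/II, 30 min RT. Luminescence.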

[17] = qHTS assay to identify small molecule HDAC inhibitors - cell viability counter screen (AID 1259365)
Outline: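 To flag cytotoxic hits, 1,500 wild-type HCT-116 cells per well, plated the day before, receive test compounds for 2hr at 37 C before CellTiter-Glo reagent and a luminescence read.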

[18] = qHTS assay to identify small molecule agonists of the sonic hedgehog signaling (Shh) pathway - cell viability counter screen (AID 1259366); also: nearly all actives have a fitted effect of over 50% in size
Outline: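 Fluorescence from CellTiter-Fluor reports live cells in this counter screen. NIH/3T3-derived Gli1-Luc reporter cells receive test compounds for 24hr at 37C; reagent goes in at 23hr.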

[19] = qHTS assay to identify small molecule antagonists of the sonic hedgehog signaling (Shh) pathway - cell viability counter screen (AID 1259367); also: nearly all actives have a fitted effect of over 55% in size
Outline: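 Cytotoxicity was assessed in parallel with Shh reporter activity by measuring live-cell protease fluorescence (CellTiter-Fluor) in NIH/3T3 cells stably carrying Gli1-Luc, treated with compound under conditioned medium stimulation for 23 hr plus 1 hr reagent incubation.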

[20] = qHTS assay to identify small molecule phospholipidosis (PLD) inducers (AID 1259344; active = well fitted curve in the direction sought with a large enough effect; an effect the other way counts as inactive or inconclusive)
Outline: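 Cells (HepG2, 900 per well) attach for 4 h, receive LipidTOX Red and compound together, incubate 24 h at 37 C, are fixed 30 min with paraformaldehyde/Hoechst, then imaged at one site per well.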

Measured: Potency

O=C1c2ccccc2C(=O)N1CCl
inactive: [1] | [2] | [3] | [4] | [5] | [6] | [7] | [8] | [9] | [10] | [11] | [12] | [13] | [14] | [15] | [16] | [17] | [18] | [19]

CC/C=C\CC1=C(C)CCC1=O
inactive: [1] | [2] | [3] | [4] | [5] | [6] | [7] | [8] | [9] | [10] | [11] | [12] | [13] | [14] | [16] | [17] | [18] | [19]

C=C(C)C(=O)OCCN(CC)CC
inactive: [1] | [2] | [3] | [4] | [5] | [6] | [7] | [8] | [9] | [10] | [11] | [12] | [13] | [14] | [16] | [17] | [18] | [19]

CNC(=O)[C@H]1O[C@@H](n2cnc3c(NCc4cc(Cl)ccc4OCc4cc(C)no4)ncnc32)[C@H](O)[C@@H]1N
inactive: [1] | [2] | [3] | [4] | [5] | [6] | [7] | [8] | [9] | [10] | [11] | [12] | [13] | [14] | [15] | [16] | [17] | [18] | [19]

COc1cc2c(cc1OC)C(=O)CC2
inactive: [1] | [2] | [3] | [4] | [5] | [6] | [7] | [8] | [9] | [10] | [11] | [12] | [13] | [14] | [16] | [17] | [18] | [19]

CCCCCCCCCC(C)=O
inactive: [1] | [2] | [3] | [4] | [5] | [6] | [7] | [8] | [9] | [10] | [11] | [12] | [13] | [14] | [15] | [16] | [17] | [18] | [19]

C[C@H](N)[C@H](O)c1cccc(O)c1
inactive: [1] | [2] | [3] | [4] | [5] | [6] | [7] | [8] | [9] | [10] | [11] | [12] | [13] | [15] | [20] | [16] | [17] | [18] | [19]

NC(CO)C(=O)NNCc1ccc(O)c(O)c1O (centres undefined)
inactive: [1] | [2] | [3] | [4] | [5] | [6] | [7] | [8] | [9] | [10] | [11] | [12] | [13] | [14] | [15] | [20] | [16] | [17] | [19]
